Reference: publication PMC6212790, “How bacterial xenogeneic silencer rok distinguishes foreign from self DNA in its resident genome”
The full ranking holds about 33,000 sequences; the median of “e-score” is about -0.037, and the highest 2% start at about 0.34. The sample as a whole holds a higher share of the highest values than the screen did.

The sequences below were run against T1, GST-Rok (full length) (Bacillus subtilis subsp. subtilis str. …, UniProt O34857 1-191) (assay: protein binding microarray; Rok is a gene silencer of Bacillus subtilis; high values mean tight binding). Details: protein: recombinant; tags: GST (pTH5325, pDEST15-Magic modified); dsDNA, one strand shown.
T1 sequence: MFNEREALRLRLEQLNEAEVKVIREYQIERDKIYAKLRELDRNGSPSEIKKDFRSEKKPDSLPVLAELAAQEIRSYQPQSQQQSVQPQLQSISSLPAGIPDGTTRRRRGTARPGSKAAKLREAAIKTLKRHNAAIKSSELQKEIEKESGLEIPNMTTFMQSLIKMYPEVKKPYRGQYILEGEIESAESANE
Procedure, shortened: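 Each has a 25-mer constant primer and a 35-mer variable part from a de Bruijn sequence of order 10, covering every non-palindromic 8-mer at least 32 times (palindromic 16). Preference for each 8-mer is given as a rank-based, unitless enrichment score (E-score). Its range runs from 0.5 (most favored) to −0.5 (most disfavored).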

Sequence | binding signal [E-score]
TACGTATA | 0.35
AGTACGCC | -0.149
AGACAACG | -0.0674
AAACTACG | 0.377
CTAAAGAG | 0.00604
GAACTTCA | 0.0379
ACAAATAT | 0.402
CTAAACTA | 0.336
AGATACTA | 0.348
CGACGTAC | -0.0209
AGCTATAG | 0.283
TATAACGA | 0.245
CTACTATC | 0.323
ATAATAAA | 0.297
ACAGGTCT | -0.119
ATCTAGTC | 0.297
CAACTACA | 0.18
CCTAGCTA | 0.107
ATCAGAGC | -0.105
CTGTACCA | -0.0416
AGATATTA | 0.404
ATATATCC | 0.18
GAGTACGA | 0.0148
GACTGATA | 0.238
CACCGGTA | 0.056

Sequence | binding signal [E-score]
ACCTTCTG | -0.0843
ACTTAACC | 0.121
ATTAATGG | 0.0209
ATCTAATC | 0.351
AAGTCTGA | -0.121
ACATTGGT | 0.186
CGTAATTA | 0.328
AATATATA | 0.469
GAATTTAA | 0.0678
CTAATTAG | 0.375
CCATATCC | -0.0185
CATTCTAG | 0.259
ACTCGGTC | -0.0736
ATGTAGAA | 0.423
AGGTAGAG | 0.122
CATATTAC | 0.289
CTACTGTA | 0.343
GATTTCGA | 0.183
CAAACTAG | 0.329
ATCGATAG | 0.361
CGAACGTA | 0.0863
AACTATAG | 0.331
ATGAAATC | 0.029
ACTAGGCG | -0.156
CTCTACAC | 0.0962

Sequence | binding signal [E-score]
GACTAATA | 0.225
AAATAATA | 0.312
ATTGATTC | 0.127
TAATTCTA | 0.345
ACTTGCCG | -0.0504
AATCAATG | 0.0424
AACTACAC | 0.335
TGGTATAA | 0.349
GGATTCAC | -0.0831
AATCTAAT | 0.263
CCCGGTAG | -0.134
ACAAACTC | 0.155
GAGCTAAC | 0.0297
GAATAGGC | -0.173
ACCACTAG | 0.0844
GCAATTTA | 0.279
CTAGCGAC | -0.128
ATACTGTC | 0.0898
CTAGATGA | 0.0637
AGTAACTC | 0.0592
TACATGTA | 0.339
ATGCGAGA | 0.00939
ATTACCTG | 0.126
GGTTACTA | 0.163
CGTGAACA | 0.0255

Sequence | binding signal [E-score]
CACTACTC | 0.00906
ACGCGGCA | -0.129
AATAGTAG | 0.469
CTATATGC | 0.185
GATAGTGA | 0.162
CGAAATTA | 0.269
AGCAAGCG | -0.0451
AAAATATG | 0.278
ATACGATC | 0.0843
ACGTATCA | 0.0936
GTATAGTA | 0.316
AAGAGCGA | -0.102
CGAAGAAA | 0.195
CATGTAGA | 0.374
AACGCCCT | -0.11
ACTGGCCG | 0.00991
GCATGGAA | -0.193
AATAAATC | 0.233
TACTAGAA | 0.375
CGCATTAA | 0.0651
CTCGCGAG | -0.0252
AGTAGTTA | 0.434
GCAGTAGC | -0.0296
ATTATATA | 0.468
AAAACTAA | 0.254

Sequence | binding signal [E-score]
CAAAGTTA | 0.0253
ACACTACG | -0.0357
ACCAACAA | -0.105
AAGCTTCC | -0.103
ACTCGCAC | -0.112
ATGCTAGC | 0.313
AGTACTAA | 0.357
GACACGAC | -0.0441
CGACTACG | -0.0988
ATTATCTC | -0.0512
CGACGCAA | 0.0906
GGTTGGTA | 0.109
ATAGAATA | 0.356
CGATACGA | -0.0427
CCGGTAGA | 0.229
ATAGCTAG | 0.273
AATAAGAA | 0.209
CTCGAAAG | -0.0828
CGGCCAAC | -0.111
AAGGTAGC | 0.133
GGGTAAAA | 0.184
AAAGAAAG | 0.132
AATCGATA | 0.281
CGTCTCTA | -0.15
CTACATGC | 0.308

Sequence | binding signal [E-score]
CCTACTAG | 0.0992
CCCGTACG | -0.101
CAGCGTGA | -0.12
TACATCTA | 0.382
TAACACTA | 0.284
ACGGGTTC | -0.114
GATATTAC | 0.364
CAATACTA | 0.261
AGCGTGGG | -0.179
TAATAATA | 0.395
AAGCGTCG | -0.184
TAATACTA | 0.419
ACATTAAA | 0.108
CTTCGCCA | -0.129
GTAGGAAC | 0.0415
CAGGGTTC | -0.172
CGGCGGCA | -0.198
ATATAAAT | 0.422
ATTTTATG | 0.251
CTGTATAA | 0.265
AATACCTA | 0.267
AAATTTAT | 0.351
AACTATAT | 0.362
GAATGTAC | 0.303
GCAACTGA | -0.0401

Sequence | binding signal [E-score]
GTTCTCAA | 0.0738
CTATAAGA | 0.244
AATAATAA | 0.364
GGGAAGTA | 0.17
GCACTACC | -0.000872
GGTCTAAA | 0.0268
AAATATGC | 0.223
AAATAGTT | 0.4
ACGAACGA | -0.116
ACCCTAAA | 0.024
CTTGTATA | 0.219
AAGTGGAG | -0.191
AGATTGGC | 0.136
TCACGTGA | -0.0446
ACCGTCGA | 0.0177
CGTTTGAA | -0.00324
AAACTAGT | 0.459
AGCAGCAG | -0.124
TGCGGGAA | -0.19
ATTCTACG | 0.18
CACAACCG | 0.019
AAAATAGA | 0.325
